Reference: PubChem BioAssay AID1159580 (chemical genetic matrix, 2015)
Where “and” joins values, the source holds several entries; their conditions need not be identical. Identical values can stand only once. Screen size: about 5,500 compounds; about 2,000 (36%) were called active. Roughly 18% stayed inconclusive and do not appear here. Cut-off read from the data, not from the text of the source: active = normalized growth mostly below about 0.91 (no sharp cut-off); inconclusive = no clear call, values can overlap the other calls; inactive = mostly above about 0.92. Some of the results follow.

Assay: chemical genetic growth profiling, strain panel (AID 1159580);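 note: tested at 20 µM; growth read once vehicle control cultures reached saturation at 30 °C; 1 = growth at the plate median or of vehicle wells; lower values mean less growth of the strain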
Conditions: S. cerevisiae deletion strains, growth OD
[1] = locus YJR075W, strain HOC1, stronger effect = lower value
[2] = locus YMR307W, strain GAS1, stronger effect = lower value
[3] = locus YPL055C, strain LGE1, stronger effect = lower value

Measured: normalized growth

C[C@H](O)C(=O)C1=Nc2c(nc(N)[nH]c2=O)NC1
inactive: locus YAL013W, strain DEP1, stronger effect = lower value 0.952 | locus YAL040C, strain CLN3, stronger effect = lower value 0.966 | locus YCL061C, strain MRC1 (second series), stronger effect = lower value 0.983 | locus YDR363W, strain ESC2, stronger effect = lower value 0.952 | locus YER002W, strain NOP16, stronger effect = lower value 1.04 | locus YGR078C, strain PAC10, stronger effect = lower value 0.998 | [1] 0.98 | locus YMR263W, strain SAP30, stronger effect = lower value 0.983 | [2] 0.983 | locus YNL175C, strain NOP13, stronger effect = lower value 1.01 | locus YNL197C, strain WHI3, stronger effect = lower value 1.01 | locus YNL224C, strain SQS1, stronger effect = lower value 0.997 | locus YNL322C, strain KRE1, stronger effect = lower value 0.955 | locus YOR083W, strain WHI5 (second series), stronger effect = lower value 0.996 | [3] 0.971

C[C@@H]1CC[C@@]2(NC1)O[C@H]1C[C@H]3C4CC=C5C[C@@H](O)CC[C@]5(C)C4CC[C@]3(C)C1[C@@H]2C (some centres not stated)
active: locus YAL021C, strain ccr4, stronger effect = lower value 0.0884 | locus YAL026C, strain drs2, stronger effect = lower value 0.0686 | locus YAL030W, strain snc1, stronger effect = lower value 0.0727 | locus YBL061C, strain skt5, stronger effect = lower value 0.246 | locus YBR009C, strain hhf1, stronger effect = lower value 0.0752 | locus YBR021W, strain FUR4, stronger effect = lower value 0.566 | locus YBR023C, strain chs3, stronger effect = lower value 0.189 | locus YBR171W, strain sec66, stronger effect = lower value 0.0867 | locus YBR229C, strain ROT2, stronger effect = lower value 0.132 | locus YBR231C, strain swc5, stronger effect = lower value 0.147 | locus YBR279W, strain paf1, stronger effect = lower value 0.431 | locus YCL011C, strain gbp2, stronger effect = lower value 0.0674 | locus YCL016C, strain dcc1, stronger effect = lower value 0.155 | locus YCL029C, strain bik1, stronger effect = lower value 0.0831 | locus YCL061C, strain MRC1, stronger effect = lower value 0.0777 | locus YCL069W, strain vba3, stronger effect = lower value 0.067 | locus YCR088W, strain abp1, stronger effect = lower value 0.0699 | locus YDL005C, strain med2, stronger effect = lower value 0.0923 | locus YDL035C, strain GPR1, stronger effect = lower value 0.086 | locus YDL040C, strain nat1, stronger effect = lower value 0.495 | locus YDL074C, strain BRE1, stronger effect = lower value 0.188 | locus YDL101C, strain DUN1, stronger effect = lower value 0.0946 | locus YDL134C, strain PPH21, stronger effect = lower value 0.0628 | locus YDL185W, strain tfp1, stronger effect = lower value 0.673 | locus YDL192W, strain arf1, stronger effect = lower value 0.123 | locus YDR001C, strain nth1, stronger effect = lower value 0.0751 | locus YDR069C, strain doa4, stronger effect = lower value 0.255 | locus YDR101C, strain arx1, stronger effect = lower value 0.132 | locus YDR137W, strain rgp1, stronger effect = lower value 0.644 | locus YDR159W, strain sac3, stronger effect = lower value 0.155 | locus YDR162C, strain NBP2, stronger effect = lower value 0.0581 | locus YDR195W, strain ref2 0.153 | locus YDR297W, strain sur2, stronger effect = lower value 0.0933 | locus YDR318W, strain mcm21, stronger effect = lower value 0.0863 | locus YDR334W, strain swr1, stronger effect = lower value 0.075 | locus YDR335W, strain msn5, stronger effect = lower value 0.0693 | locus YDR388W, stronger effect = lower value 0.0688 | locus YDR392W, strain spt3, stronger effect = lower value 0.0901 | locus YDR502C, strain sam2, stronger effect = lower value 0.0995 | locus YEL003W, strain gim4, stronger effect = lower value 0.0687 | locus YEL037C, strain rad23, stronger effect = lower value 0.0666 | locus YEL061C, strain CIN8 (second series), stronger effect = lower value 0.0639 | locus YER015W, strain faa2, stronger effect = lower value 0.0893 | locus YER016W, strain bim1, stronger effect = lower value 0.306 | locus YER110C, stronger effect = lower value 0.116 | locus YER111C, strain swi4, stronger effect = lower value 0.0797 | locus YER155C, strain BEM2 (second series), stronger effect = lower value 0.106 | locus YER155C, strain BEM2, stronger effect = lower value 0.0845 | locus YER167W, strain BCK2, stronger effect = lower value 0.0646 | locus YFR010W, strain ubp6, stronger effect = lower value 0.0951 | locus YGL078C, strain dbp3, stronger effect = lower value 0.898 | locus YGL086W, strain mad1, stronger effect = lower value 0.0765 | locus YGL173C, strain kem1, stronger effect = lower value 0.474 | locus YGL227W, strain vid30, stronger effect = lower value 0.0779 | locus YGL240W, strain doc1, stronger effect = lower value 0.262 | locus YGL248W, strain PDE1, stronger effect = lower value 0.0583 | locus YGL253W, strain hxk2, stronger effect = lower value 0.0617 | locus YGR135W, strain pre9, stronger effect = lower value 0.0806 | locus YGR252W, strain gcn5, stronger effect = lower value 0.254 | locus YHR013C, strain ard1, stronger effect = lower value 0.131 | locus YHR027C, strain rpn1, stronger effect = lower value 0.157 | locus YHR079C, strain IRE1 (second series), stronger effect = lower value 0.107 | locus YHR094C, strain hxt1, stronger effect = lower value 0.0989 | locus YHR129C, strain ARP1, stronger effect = lower value 0.0688 | locus YHR142W, strain chs7, stronger effect = lower value 0.0769 | locus YHR200W, strain rpn10, stronger effect = lower value 0.103 | locus YIL066C, strain RNR3, stronger effect = lower value 0.0582 | locus YIL073C, strain SPO22, stronger effect = lower value 0.144 | locus YIL125W, strain kgd1, stronger effect = lower value 0.886 | locus YIR030C, strain dcg1, stronger effect = lower value 0.0978 | locus YJL092W, strain hpr5, stronger effect = lower value 0.0727 | locus YJL095W, strain BCK1 (second series), stronger effect = lower value 0.0644 | locus YJL115W, strain asf1, stronger effect = lower value 0.0841 | locus YJL129C, strain trk1, stronger effect = lower value 0.0945 | locus YJL134W, strain LCB3, stronger effect = lower value 0.0822 | locus YJL154C, strain vps35, stronger effect = lower value 0.0818 | locus YJL164C, strain tpk1, stronger effect = lower value 0.0731 | locus YJL166W, strain qcr8, stronger effect = lower value 0.0704 | locus YJL168C, strain set2, stronger effect = lower value 0.121 | locus YJL187C, strain SWE1 (second series), stronger effect = lower value 0.103 | [1] 0.119 | locus YKL009W, strain mrt4, stronger effect = lower value 0.807 | locus YKL160W, strain elf1, stronger effect = lower value 0.12 | locus YKR001C, strain vps1, stronger effect = lower value 0.0859 | locus YKR026C, strain gcn3, stronger effect = lower value 0.0875 | locus YKR091W, strain srl3, stronger effect = lower value 0.109 | locus YLL001W, strain dnm1, stronger effect = lower value 0.074 | locus YLL026W, stronger effect = lower value 0.0713 | locus YLL041C, strain sdh2, stronger effect = lower value 0.075 | locus YLR027C, strain aat2, stronger effect = lower value 0.0705 | locus YLR039C, strain RIC1, stronger effect = lower value 0.33 | locus YLR058C, strain SHM2, stronger effect = lower value 0.0802 | locus YLR102C, strain apc9, stronger effect = lower value 0.088 | locus YLR221C, strain rsa3, stronger effect = lower value 0.0678 | locus YLR258W, strain gsy2, stronger effect = lower value 0.0842 | locus YLR262C, strain YPT6 (second series), stronger effect = lower value 0.341 | locus YLR268W, strain sec22, stronger effect = lower value 0.0987 | locus YLR320W, strain mms22, stronger effect = lower value 0.091 | locus YLR342W, strain FKS1 (second series), stronger effect = lower value 0.0987 | locus YLR342W, strain FKS1, stronger effect = lower value 0.0952 | locus YLR357W, strain rsc2, stronger effect = lower value 0.172 | locus YLR370C, strain arc18, stronger effect = lower value 0.066 | locus YLR371W, strain rom2, stronger effect = lower value 0.0867 | locus YLR384C, strain iki3, stronger effect = lower value 0.702 | locus YLR418C, strain cdc73, stronger effect = lower value 0.127 | locus YML016C, strain PPZ1, stronger effect = lower value 0.0701 | locus YML032C, strain rad52, stronger effect = lower value 0.112 | locus YML120C, strain ndi1, stronger effect = lower value 0.0773 | locus YML124C, strain tub3, stronger effect = lower value 0.0964 | locus YMR058W, strain fet3, stronger effect = lower value 0.0836 | locus YMR078C, strain ctf18, stronger effect = lower value 0.0876 | locus YMR125W, strain sto1, stronger effect = lower value 0.089 | locus YMR129W, stronger effect = lower value 0.0739 | locus YMR205C, strain PFK2, stronger effect = lower value 0.15 | locus YMR223W, strain ubp8, stronger effect = lower value 0.0986 | locus YMR231W, strain pep5, stronger effect = lower value 0.319 | [2] 0.145 | locus YNL067W, strain RPL9B, stronger effect = lower value 0.132 | locus YNL071W, strain lat1, stronger effect = lower value 0.0643 | locus YNL209W, strain ssb2, stronger effect = lower value 0.19 | locus YNL233W, strain BNI4, stronger effect = lower value 0.0774 | locus YNL248C, strain rpa49, stronger effect = lower value 0.079 | locus YNL250W, strain rad50, stronger effect = lower value 0.889 | locus YNL271C, strain bni1, stronger effect = lower value 0.848 | locus YNL298W, strain CLA4, stronger effect = lower value 0.767 | locus YNL307C, strain MCK1, stronger effect = lower value 0.0706 | locus YNL322C, strain KRE1 (second series), stronger effect = lower value 0.0978 | locus YNR049C, strain mso1, stronger effect = lower value 0.0668 | locus YNR052C, strain pop2, stronger effect = lower value 0.282 | locus YOL147C, strain pex11, stronger effect = lower value 0.0757 | locus YOR001W, strain rrp6, stronger effect = lower value 0.083 | locus YOR061W, strain CKA2, stronger effect = lower value 0.0862 | locus YOR069W, strain VPS5, stronger effect = lower value 0.104 | locus YOR070C, strain gyp1, stronger effect = lower value 0.151 | locus YOR080W, strain dia2, stronger effect = lower value 0.277 | locus YOR083W, strain WHI5, stronger effect = lower value 0.134 | locus YOR106W, strain vam3, stronger effect = lower value 0.0987 | locus YOR136W, strain idh2, stronger effect = lower value 0.108 | locus YOR144C, strain elg1, stronger effect = lower value 0.0812 | locus YOR184W, strain ser1, stronger effect = lower value 0.0846 | locus YOR265W, strain rbl2, stronger effect = lower value 0.0812 | locus YOR270C, strain vph1, stronger effect = lower value 0.0993 | locus YOR290C, strain snf2, stronger effect = lower value 0.074 | locus YOR316C, strain cot1, stronger effect = lower value 0.0883 | locus YPL051W, strain arl3, stronger effect = lower value 0.436 | [3] 0.137 | locus YPL078C, strain atp4, stronger effect = lower value 0.0699 | locus YPL106C, strain sse1, stronger effect = lower value 0.154 | locus YPL240C, strain hsp82, stronger effect = lower value 0.0838 | locus YPR119W, strain clb2, stronger effect = lower value 0.0943 | locus YPR163C, strain tif3, stronger effect = lower value 0.0947 | locus YPR167C, strain met16, stronger effect = lower value 0.0878 | strain wtn01, stronger effect = lower value 0.0815
0.0512 (active) and 1.05 (inactive): locus YHR030C, strain SLT2, stronger effect = lower value
0.0614 (active) and 1.03 (inactive): locus YJL095W, strain BCK1, stronger effect = lower value
inactive: locus YGL167C, strain pmr1, stronger effect = lower value 0.956 | locus YHR079C, strain IRE1, stronger effect = lower value 1.03 | locus YJR066W, strain TOR1, stronger effect = lower value 0.985 | locus YKL068W, stronger effect = lower value 1.01 | locus YKL085W, strain MDH1 (second series), stronger effect = lower value 0.942 | locus YKL085W, strain MDH1, stronger effect = lower value 0.942 | locus YLR113W, strain HOG1, stronger effect = lower value 1.04 | locus YNL183C, strain NPR1, stronger effect = lower value 0.989 | locus YOL012C, strain htz1 0.198 | locus YOR231W, strain MKK1, stronger effect = lower value 1.03 | locus YPL256C, strain CLN2, stronger effect = lower value 1.07 | locus YPR141C, strain kar3, stronger effect = lower value 1.06
